Experimental data as given in PubChem BioAssay (Tox21).
Records with an inconclusive call do not appear. Active and inactive are the calls of the source. Unless noted, calls come from the whole dose curve; as a rule, active = well fitted curve in the direction sought with a large enough effect in the repeat runs; inconclusive = weak or mixed curves; inactive = no such curve, though single readings can be large; an effect the other way counts as inactive or inconclusive.

Assays:
[1] = qHTS assay to identify small molecule agonists of the peroxisome proliferator-activated receptor delta (PPARd) signaling pathway - cell viability counter screen (AID 743211); note: % is set by controls: 0 for no effect and ±100 for the full control effect; nearly all actives have a fitted effect of over 55% in size
Summary of the method: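 Multiplexed format: after the 2 h room-temperature LiveBLAzer B/G FRET step, CellTiter-Glo was added to the same wells. Luminescence after 30 min gave cell viability; compound exposure was 17 h at 37C.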

[2] = biological target: Peroxisome proliferator-activated receptor delta (Homo sapiens) (UniProt Q03181); test: qHTS assay to identify small molecule antagonists of the peroxisome proliferator-activated receptor delta (PPARd) signaling pathway (AID 743215; active = well fitted inhibition curve with a large enough effect in the signal ratio in the repeat runs, not every such curve was filed as active; the % refers to the signal ratio;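 note: cells stimulated with agonist L165041 at 300 nM final during compound exposure; series mostly up to about 62 µM; % is set by controls: 0 for no effect and ±100 for the full control effect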)
Sequence of Peroxisome proliferator-activated receptor delta (Homo sapiens) (Q03181 whole entry, looked up): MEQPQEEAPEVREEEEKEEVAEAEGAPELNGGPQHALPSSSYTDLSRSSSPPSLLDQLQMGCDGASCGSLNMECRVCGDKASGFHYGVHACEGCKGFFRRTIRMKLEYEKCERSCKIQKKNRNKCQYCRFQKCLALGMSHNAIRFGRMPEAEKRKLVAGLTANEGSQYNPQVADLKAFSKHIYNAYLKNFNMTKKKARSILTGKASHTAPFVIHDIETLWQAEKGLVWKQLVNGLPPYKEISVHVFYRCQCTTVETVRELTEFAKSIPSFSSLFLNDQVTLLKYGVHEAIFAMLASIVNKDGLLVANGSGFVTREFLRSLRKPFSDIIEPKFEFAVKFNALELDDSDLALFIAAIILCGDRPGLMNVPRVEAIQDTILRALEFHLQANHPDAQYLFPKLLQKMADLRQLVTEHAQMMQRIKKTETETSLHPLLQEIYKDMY
Summary of the method: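 HEK293H GeneBLAzer PPARd UAS-bla reporter cells; cpd + L165041 300 nM final, 17 h 37 C; LiveBLAzer B/G FRET substrate 2 h RT; fluorescence intensity read-out. Antagonist mode.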

[3] = biological target: Bile acid receptor (Homo sapiens) (UniProt Q96RI1); test: qHTS assay to identify small molecule antagonists of the farnesoid-X-receptor (FXR) signaling pathway (AID 743217; active = well fitted inhibition curve with a large enough effect in the signal ratio in the repeat runs, not every such curve was filed as active; the % refers to the signal ratio; note: % is set by controls: 0 for no effect and ±100 for the full control effect)
Sequence of Bile acid receptor (Homo sapiens) (Q96RI1 whole entry, looked up): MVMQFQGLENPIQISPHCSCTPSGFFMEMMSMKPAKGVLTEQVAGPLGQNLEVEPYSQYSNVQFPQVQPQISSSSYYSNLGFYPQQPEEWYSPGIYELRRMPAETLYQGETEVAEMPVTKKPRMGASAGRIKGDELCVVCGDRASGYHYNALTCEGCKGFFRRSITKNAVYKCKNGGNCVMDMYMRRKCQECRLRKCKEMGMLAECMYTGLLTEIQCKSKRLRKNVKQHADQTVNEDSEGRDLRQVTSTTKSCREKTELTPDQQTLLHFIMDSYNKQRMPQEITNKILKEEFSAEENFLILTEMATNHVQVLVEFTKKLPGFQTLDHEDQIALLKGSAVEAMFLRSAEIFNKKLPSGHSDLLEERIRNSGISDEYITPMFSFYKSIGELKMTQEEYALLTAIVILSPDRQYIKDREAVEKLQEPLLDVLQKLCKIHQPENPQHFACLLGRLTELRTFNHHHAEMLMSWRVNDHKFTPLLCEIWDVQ
Summary of the method: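 Read-out: beta-lactamase FRET fluorescence (LiveBLAzer B/G substrate, 2 h, room temperature) in GeneBLAzer FXR-UAS-bla HEK 293T cells. Compounds were co-dosed with 50 uM chenodeoxycholic acid (final) and incubated 16 h at 37 °C.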

[4] = qHTS assay to identify small molecule agonists of the farnesoid-X-receptor (FXR) signaling pathway - cell viability counter screen (AID 743218); note: % is set by controls: 0 for no effect and ±100 for the full control effect; nearly all actives have a fitted effect of over 45% in size
Summary of the method: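 Luminescence from CellTiter-Glo, read after 30 min at RT, reports viability of GeneBLAzer FXR-UAS-bla HEK 293T cells treated 16 h with compounds in the wells used for the beta-lactamase reporter.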

[5] = biological target: Bile acid receptor (Homo sapiens) (UniProt Q96RI1); test: qHTS assay to identify small molecule agonists of the farnesoid-X-receptor (FXR) signaling pathway (AID 743220; active = well fitted activation curve with a large enough effect in the signal ratio in the repeat runs, not every such curve was filed as active; the % refers to the signal ratio; note: % is set by controls: 0 for no effect and ±100 for the full control effect)
Summary of the method: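 FXR-UAS-bla HEK 293T cells carrying a UAS-driven beta-lactamase reporter were plated for 5 h at 37C/5% CO2, then exposed to DMSO-dissolved Tox21 10K compounds for 16 h at 37C. A LiveBLAzer B/G FRET substrate was loaded for 2 h at room temperature before fluorescence reading.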

[6] = qHTS assay to identify small molecule antagonists of the farnesoid-X-receptor (FXR) signaling pathway - cell viability counter screen (AID 743221; active = well fitted cell-killing curve with a large enough effect in the repeat runs, not every such curve was filed as active; note: % is set by controls: 0 for no effect and ±100 for the full control effect; nearly all actives have a fitted effect of over 50% in size)
Summary of the method: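 CellTiter-Glo, 30 min RT, luminescence; same wells as the LiveBLAzer FRET read. Cells: FXR-UAS-bla HEK 293T. Treatment: compound with chenodeoxycholic acid 50 uM final, 16 h at 37 C.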

[7] = biological target: Vitamin D3 receptor (Homo sapiens) (UniProt P11473); test: qHTS assay to identify small molecule agonists of the vitamin D receptor (VDR) signaling pathway (AID 743222; calls by dose curve; note: % is set by controls: 0 for no effect and ±100 for the full control effect)
Sequence of Vitamin D3 receptor (Homo sapiens) (P11473 whole entry, looked up): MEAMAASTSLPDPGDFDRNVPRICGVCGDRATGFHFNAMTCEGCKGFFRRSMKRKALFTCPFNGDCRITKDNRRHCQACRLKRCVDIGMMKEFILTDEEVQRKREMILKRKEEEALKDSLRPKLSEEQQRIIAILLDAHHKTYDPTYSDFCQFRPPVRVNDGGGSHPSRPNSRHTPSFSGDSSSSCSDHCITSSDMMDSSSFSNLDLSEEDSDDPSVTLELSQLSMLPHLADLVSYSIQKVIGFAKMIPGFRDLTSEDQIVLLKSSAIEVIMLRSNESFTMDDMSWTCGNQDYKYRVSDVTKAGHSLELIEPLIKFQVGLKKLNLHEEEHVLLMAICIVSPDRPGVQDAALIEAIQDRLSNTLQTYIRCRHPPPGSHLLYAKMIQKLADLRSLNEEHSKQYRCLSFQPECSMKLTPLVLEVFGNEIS
Summary of the method: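 Beta-lactamase reporter readout (LiveBLAzer B/G FRET, 2 h RT) in VDR-bla cells after 16 h compound treatment at 37C, 5% CO2; cells pre-incubated 4 h before pin transfer of DMSO solutions.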

[8] = qHTS assay to identify small molecule agonists of the vitamin D receptor (VDR) signaling pathway - cell viability counter screen (AID 743224); note: series mostly up to about 63 µM; % is set by controls: 0 for no effect and ±100 for the full control effect; nearly all actives have a fitted effect of over 50% in size
Summary of the method: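 Cytotoxicity counter screen: VDR-bla cells, 16 h compound exposure at 37C, 5% CO2; CellTiter-Glo luminescence, 30 min RT, same wells as bla read.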

[9] = qHTS assay to identify small molecule antagonists of the vitamin D receptor (VDR) signaling pathway - cell viability counter screen (AID 743225); note: % is set by controls: 0 for no effect and ±100 for the full control effect; nearly all actives have a fitted effect of over 50% in size
Summary of the method: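 Cytotoxicity toward the VDR-bla HEK 293T line was scored by ATP-based CellTiter-Glo luminescence, read in the wells already used for the beta-lactamase readout after 16 h compound treatment under 3 nM 1-alpha,25-dihydroxyvitamin D3 stimulation.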

[10] = qHTS assay to identify small molecule agonists of the NFkB signaling pathway - cell viability counter screen (AID 1159515; calls by dose curve; note: series mostly up to about 61 µM; % is set by controls: 0 for no effect and ±100 for the full control effect; nearly all actives have a fitted effect of over 55% in size)
Summary of the method: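 ME-180 NFkB-bla cells, 2,000/well; overnight attach; compound 5 hr, 37 C/5% CO2; LiveBLAzer substrate 1.5 hr RT; then CellTiter-Glo in same wells, 30 min RT, luminescence read.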

[11] = qHTS assay to identify small molecule agonists of the endoplasmic reticulum stress response signaling pathway (AID 1159516; active = well fitted activation curve with a large enough effect in the signal ratio in the repeat runs, not every such curve was filed as active; the % refers to the signal ratio; note: % is set by controls: 0 for no effect and ±100 for the full control effect)
Summary of the method: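 HeLa ESRE-bla reporter line; cpd 5 h, 37 C/5% CO2; LiveBLAzer B/G FRET substrate 2 h RT; ex 405, em 460/530 nm.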

[12] = qHTS assay to identify small molecule agonists of the endoplasmic reticulum stress response signaling pathway - cell viability counter screen (AID 1159517; calls by dose curve;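 note: HeLa cells carrying an ER stress response element beta-lactamase reporter; series mostly up to about 61 µM; % is set by controls: 0 for no effect and ±100 for the full control effect; nearly all actives have a fitted effect of over 50% in size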)
Summary of the method: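 Cytotoxicity of test compounds toward ESRE-bla HeLa cells was assessed after 5 hr exposure. The luminescent CellTiter-Glo signal was measured 30 min after reagent addition.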

[13] = qHTS assay to identify small molecule antagonists of the retinoid-related orphan receptor gamma (ROR-gamma) signaling pathway - cell viability counter screen (AID 1159520)
Summary of the method: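 Tet-on ROR gamma CHO cells (1,000/well) were plated 4 hr, given compounds in DMSO for 2 hr at 37 C, then induced with 1 uM final doxycycline for 16 hr. Viability was read as ATP by CellTiter-Glo luminescence after 30 min.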

[14] = biological target: Nuclear receptor ROR-gamma (Homo sapiens) (UniProt P51449); test: qHTS assay to identify small molecule antagonists of the retinoid-related orphan receptor gamma (ROR-gamma) signaling pathway (AID 1159521)
Summary of the method: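 Readout: ONE-Glo luciferase luminescence, 30 min at room temperature. System: Tet-on RORγ CHO, RORE-LUC. Sequence: compound 2 h, doxycycline 1 uM final, 16 h at 37 C.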

[15] = qHTS assay to identify small molecule agonists of the AP-1 signaling pathway - cell viability counter screen (AID 1159525; calls by dose curve; note: nearly all actives have a fitted effect of over 55% in size)
Summary of the method: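 Each titration point was normalised to DMSO and tetra n-octyl ammonium bromide controls. The read was Cell Titer Glo luminescence after 30 min at RT, following 5 h compound exposure of ME-180 AP-1-bla cells at 37 °C.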

[16] = qHTS assay to identify small molecule agonists of the AP-1 signaling pathway (AID 1159526; calls by dose curve; note: % is set by controls: 0 for no effect and ±100 for the full control effect)
[17] = biological target: Retinoic acid receptor RXR-alpha (Homo sapiens) (UniProt P19793); test: qHTS assay to identify small molecule agonists of the RXR signaling pathway (AID 1159527; calls by dose curve; note: % is set by controls: 0 for no effect and ±100 for the full control effect; nearly all actives have a fitted effect of over 35% in size)
Sequence of Retinoic acid receptor RXR-alpha (Homo sapiens) (P19793 whole entry, looked up): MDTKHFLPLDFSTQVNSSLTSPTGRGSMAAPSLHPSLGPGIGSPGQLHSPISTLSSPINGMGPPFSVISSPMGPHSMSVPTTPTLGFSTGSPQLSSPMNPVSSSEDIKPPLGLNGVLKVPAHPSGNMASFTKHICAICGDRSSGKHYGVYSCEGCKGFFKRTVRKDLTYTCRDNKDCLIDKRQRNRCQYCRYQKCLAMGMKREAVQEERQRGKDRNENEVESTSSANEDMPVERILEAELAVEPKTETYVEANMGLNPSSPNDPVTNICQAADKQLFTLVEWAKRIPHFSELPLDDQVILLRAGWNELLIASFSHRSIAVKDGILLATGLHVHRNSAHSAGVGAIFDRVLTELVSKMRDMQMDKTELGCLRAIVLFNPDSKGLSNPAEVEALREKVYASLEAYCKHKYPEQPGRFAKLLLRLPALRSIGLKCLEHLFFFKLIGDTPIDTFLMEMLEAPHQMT
Summary of the method: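 Reporter activation is measured as beta-lactamase activity via FRET substrate cleavage (emission 460/530 nm) in HEK 293T cells expressing an RXR-alpha-driven bla construct, following 16 hr compound exposure at 37 C.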

[18] = qHTS assay to identify small molecule antagonists of the peroxisome proliferator-activated receptor delta (PPARd) signaling pathway - cell viability counter screen (AID 743213)
Summary of the method: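 PPARd-bla HEK293H cells (3000/well) got compound plus 300 nM L165041 agonist for 17 h at 37 C. Viability in the same wells came from CellTiter-Glo luminescence after 30 min at room temperature.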

[19] = biological target: Vitamin D3 receptor (Homo sapiens) (UniProt P11473); test: qHTS assay to identify small molecule antagonists of the vitamin D receptor (VDR) signaling pathway (AID 743223; active = well fitted inhibition curve with a large enough effect in the signal ratio in the repeat runs, not every such curve was filed as active; the % refers to the signal ratio; note: % is set by controls: 0 for no effect and ±100 for the full control effect)
Summary of the method: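 After VDR-bla cells are plated and left 4 h at 37C, DMSO-dissolved compounds and 3 nM (final) calcitriol agonist are added. Incubation continues 16 h at 37C; FRET beta-lactamase substrate then develops 2 h at room temperature.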

[20] = biological target: Peroxisome proliferator-activated receptor delta (Homo sapiens) (UniProt Q03181); test: qHTS assay to identify small molecule agonists of the peroxisome proliferator-activated receptor delta (PPARd) signaling pathway (AID 743212; calls by dose curve; note: % is set by controls: 0 for no effect and ±100 for the full control effect)
Summary of the method: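 Beta-lactamase reporter read by fluorescence (LiveBLAzer B/G FRET, 2 h, room temperature). Test agents, in DMSO, incubated at 37 C with PPARd-bla HEK293H cells.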

c1ccc2c(c1)CCCC2C1=NCCN1 (stereo not drawn)
inactive: Potency [1] | Potency [2] | Potency [3] | Potency [4] | Potency [5] | Potency [6] | Potency [7] | Potency [8] | Potency [9] | Potency [10] | outcome [11] | Potency [12] | Potency [13] | Potency [14] | Potency [15] | Potency [16] | Potency [17]

O=Cc1ccc(Cl)cc1
inactive: Potency [1] | Potency [18] | Potency [2] | Potency [4] | Potency [6] | Potency [7] | Potency [19] | Potency [8] | Potency [9] | Potency [10] | outcome [11] | Potency [12] | Potency [13] | Potency [14] | Potency [15] | Potency [16] | Potency [17]

NC(Cc1ccc(Cl)cc1)C(=O)O (stereo not drawn)
inactive: activity change, negative = cytotoxicity [1] 4.79% [at 0.55 µM] | activation [20] 2.85% [at 0.55 µM] | ratio activity, negative = inhibition [2] 5.74% [at 0.575 µM] | activity change, negative = inhibition [3] 10.5% [at 0.55 µM] | viability change, negative = cytotoxic [4] 0.639% [at 0.55 µM] | activation [5] 2.17% [at 0.55 µM] | activity change, negative = cytotoxicity [6] 5.76% [at 0.55 µM] | activation [7] 0.21% [at 0.554 µM] | activity change, negative = inhibition [19] -2.76% [at 0.628 µM] | activity change, negative = cytotoxicity [8] 2.72% [at 0.55 µM] | viability change, negative = cytotoxic [9] -8.18% [at 0.628 µM] | activity, negative = cytotoxic [10] 8.56% [at 0.628 µM] | activation [11] 2.37% [at 0.628 µM] | activity change, negative = cytotoxicity [12] 3.91% [at 0.628 µM] | activity, negative = cytotoxicity [13] 3.35% [at 0.349 µM] | activity change, negative = inhibition [14] 14.9% [at 0.35 µM] | viability change, negative = cytotoxic [15] -2.41% [at 0.29 µM] | activation [16] -0.248% [at 0.29 µM] | activation [17] -0.301% [at 0.29 µM]

CCn1cc(C(=O)O)c(=O)c2cc(F)c(N3CCNC(C)C3)c(F)c21 (stereo not drawn)
inactive: Potency [1] | Potency [20] | Potency [18] | Potency [2] | Potency [4] | Potency [6] | Potency [8] | Potency [9] | Potency [10] | outcome [11] | Potency [12] | Potency [13] | Potency [14] | Potency [15] | Potency [16] | Potency [17]

C[N+]1([O-])CCOCC1
inactive: Potency [1] | Potency [20] | Potency [18] | Potency [2] | Potency [4] | Potency [6] | Potency [7] | Potency [19] | Potency [8] | Potency [9] | Potency [10] | outcome [11] | Potency [12] | Potency [13] | Potency [14] | Potency [15] | Potency [16] | Potency [17]

CN1C(=O)c2ccc([N+](=O)[O-])cc2C1=O
inactive: Potency [1] | Potency [18] | Potency [2] | Potency [3] | Potency [4] | Potency [5] | Potency [6] | Potency [7] | Potency [19] | Potency [8] | Potency [9] | Potency [10] | outcome [11] | Potency [12] | Potency [13] | Potency [14] | Potency [15] | Potency [16] | Potency [17]

O=C(Oc1ccccc1)c1ccccc1O
inactive: Potency [1] | Potency [18] | Potency [4] | Potency [6] | Potency [8] | Potency [9] | Potency [10] | outcome [11] | Potency [12] | Potency [13] | Potency [14] | Potency [15] | Potency [16] | Potency [17]

CC(=O)CC(=O)Nc1ccc2[nH]c(=O)[nH]c2c1
inactive: Potency [1] | Potency [20] | Potency [18] | Potency [2] | Potency [3] | Potency [4] | Potency [5] | Potency [6] | Potency [8] | Potency [9] | Potency [10] | outcome [11] | Potency [12] | Potency [13] | Potency [14] | Potency [15] | Potency [16] | Potency [17]

CC1COc2c(N3CCN(C)CC3)c(F)cc3c(=O)c(C(=O)O)cn1c23 (stereo not drawn)
inactive: Potency [1] | Potency [20] | Potency [18] | Potency [2] | Potency [3] | Potency [4] | Potency [5] | Potency [6] | Potency [7] | Potency [19] | Potency [8] | Potency [9] | Potency [10] | outcome [11] | Potency [12] | Potency [13] | Potency [14] | Potency [15] | Potency [16] | Potency [17]

CC(C)(O)CCC(C)(C)O
inactive: Potency [1] | Potency [20] | Potency [2] | Potency [4] | Potency [6] | Potency [7] | Potency [19] | Potency [8] | Potency [9] | Potency [10] | outcome [11] | Potency [12] | Potency [13] | Potency [14] | Potency [15] | Potency [16] | Potency [17]

O=C(O)c1cccc(C(=O)O)c1
inactive: Potency [1] | Potency [20] | Potency [2] | Potency [3] | Potency [4] | Potency [5] | Potency [6] | Potency [8] | Potency [9] | Potency [10] | outcome [11] | Potency [12] | Potency [13] | Potency [14] | Potency [15] | Potency [16] | Potency [17]

CCCCN(CCO)CCCC
inactive: Potency [1] | Potency [18] | Potency [2] | Potency [3] | Potency [4] | Potency [5] | Potency [6] | Potency [7] | Potency [19] | Potency [8] | Potency [9] | Potency [10] | outcome [11] | Potency [12] | Potency [13] | Potency [14] | Potency [15] | Potency [16] | Potency [17]

CC(C)(C)c1ccccc1
inactive: Potency [1] | Potency [18] | Potency [4] | Potency [6] | Potency [7] | Potency [8] | Potency [9] | Potency [10] | outcome [11] | Potency [12] | Potency [13] | Potency [14] | Potency [15] | Potency [16] | Potency [17]

C=C(C)C(=O)O
inactive: Potency [1] | Potency [18] | Potency [2] | Potency [4] | Potency [6] | Potency [7] | Potency [19] | Potency [8] | Potency [9] | Potency [10] | outcome [11] | Potency [12] | Potency [13] | Potency [14] | Potency [15] | Potency [16] | Potency [17]
